# Laboratory results taken from PubChem BioAssay (NCATS).
# Inconclusive results are not listed. Where a call stands in place of a potency, no number is given. Activity calls are given as the source filed them. Calls follow the shape of the dose curve; as a rule, active = well fitted curve in the direction sought with a large enough effect; inconclusive = small, poorly fitted or top-dose-only effect, or another doubt; inactive = no such curve, though single readings can be large; an effect the other way counts as inactive or inconclusive.
# Key:
# [1] = qHTS of pediatric cancer cell lines to identify multiple opportunities for drug repurposing: Primary screen for Saos-2 cells (AID 1347097); also: nearly all actives have a fitted effect of over 40% in size; also: potency is read from the fitted curve at half-maximal effect
# Summary of the method: (§1)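 Viability was measured as metabolically active cells after 48 hours of treatment, read by CellTiter-Glo luminescence. Compounds were tested at multiple final concentrations, giving concentration-response curves.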
# [2] = qHTS of pediatric cancer cell lines to identify multiple opportunities for drug repurposing: Primary screen for RD cells (AID 1347104); also: nearly all actives have a fitted effect of over 55% in size; also: potency is read from the fitted curve at half-maximal effect
# Summary of the method: as §1
# [3] = qHTS of pediatric cancer cell lines to identify multiple opportunities for drug repurposing: Primary screen for control Hh wild type fibroblast cells (AID 1347106);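 also: series mostly up to about 46 µM; a drop in luminescence marks cytotoxicity and a rise apparent proliferation; nearly all actives have a fitted effect of over 55% in size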
# Summary of the method: (§2)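 Viability after 48 h compound treatment at 37C, 500-1,000 cells/well, read as ATP luminescence with CellTiter-Glo. Primary screens used 11-point (MIPE, 0.78 nM-46 µM) or 8-point (NPC, 0.59 nM-46 µM) final concentrations; follow-up screens used 11-point dilutions.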
# [4] = qHTS of pediatric cancer cell lines to identify multiple opportunities for drug repurposing: Primary screen for SK-N-SH cells (AID 1347098); also: nearly all actives have a fitted effect of over 65% in size; also: potency is read from the fitted curve at half-maximal effect
# Summary of the method: (§3)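 Cells (500-1,000/well) rested 5 h, then received compounds for 48 h; metabolically active cells were measured by CellTiter-Glo luminescence. Final concentrations spanned up to 46 µM (MIPE, 11-point) or 0.59 nM-46 µM (NPC, 8-point) in primary screens, 11-point in follow-ups.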
# [5] = qHTS of pediatric cancer cell lines to identify multiple opportunities for drug repurposing: Primary screen for NB1643 cells (AID 1347099); also: nearly all actives have a fitted effect of over 50% in size; also: potency is read from the fitted curve at half-maximal effect
# Summary of the method: as §1
# [6] = qHTS of pediatric cancer cell lines to identify multiple opportunities for drug repurposing: Primary screen for LAN-5 cells (AID 1347100); also: potency is read from the fitted curve at half-maximal effect
# Summary of the method: as §2
# [7] = qHTS of pediatric cancer cell lines to identify multiple opportunities for drug repurposing: Primary screen for BT-12 cells (AID 1347101); also: nearly all actives have a fitted effect of over 25% in size; also: potency is read from the fitted curve at half-maximal effect
# Summary of the method: as §3
# [8] = qHTS of pediatric cancer cell lines to identify multiple opportunities for drug repurposing: Primary screen for Rh18 cells (AID 1347102); also: nearly all actives have a fitted effect of over 65% in size; also: potency is read from the fitted curve at half-maximal effect
# Summary of the method: as §2
# [9] = qHTS of pediatric cancer cell lines to identify multiple opportunities for drug repurposing: Primary screen for MG 63 (6-TG R) cells (AID 1347105); also: nearly all actives have a fitted effect of over 50% in size; also: potency is read from the fitted curve at half-maximal effect
# Summary of the method: as §1
# [10] = qHTS of pediatric cancer cell lines to identify multiple opportunities for drug repurposing: Primary screen for OHS-50 cells (AID 1347103); also: nearly all actives have a fitted effect of over 40% in size; also: potency is read from the fitted curve at half-maximal effect
# Summary of the method: as §3
SMILES,Potency [1],Potency [2],Potency [3],Potency [4],Potency [5],Potency [6],Potency [7],Potency [8],Potency [9],Potency [10]
CC1=C(C(=O)OC(C)C)C(c2cccc([N+](=O)[O-])c2)C(C(=O)OC2CN(C(c3ccccc3)c3ccccc3)C2)=C(N)N1 (centres undefined),21.1 µM (active),23.7 µM (active),inactive,,,,,,,
N[C@H](Cc1c[nH]c2ccccc12)C(=O)O,,inactive,inactive,inactive,inactive,inactive,inactive,inactive,inactive,
CNCC[C@@H](Oc1ccccc1C)c1ccccc1,,inactive,inactive,inactive,inactive,inactive,inactive,inactive,inactive,
CCCCOc1cc(C(=O)NCCN(CC)CC)c2ccccc2n1,inactive,,inactive,,,,inactive,inactive,inactive,
Cc1cc(N)c2cc(NC(=O)Nc3ccc4nc(C)cc(N)c4c3)ccc2n1,inactive,,inactive,,,inactive,inactive,inactive,inactive,inactive
Cc1cc(O)c(C(C)C)cc1Cl,,inactive,inactive,inactive,inactive,inactive,inactive,inactive,inactive,
O=C1[C@H]2CCCC[C@H]2C(=O)N1CCCCN1CCN(c2nsc3ccccc23)CC1,,inactive,inactive,inactive,inactive,,,inactive,inactive,
Cc1c(C)n(CCN(C)C)c2ccc(C(=O)OCCN(C)C)cc12,inactive,inactive,inactive,,inactive,inactive,,inactive,inactive,inactive
CCCCOc1ccc(C(=O)CCN2CCCCC2)cc1,23.7 µM (active),,inactive,,,,,,,
CCCC(=O)Nc1ccc(OCC(O)CNC(C)C)c(C(C)=O)c1 (centres undefined),,inactive,inactive,inactive,inactive,inactive,inactive,inactive,inactive,
CC(C)(C(=O)c1cccnc1)c1cccnc1,,inactive,inactive,inactive,inactive,inactive,inactive,inactive,inactive,
CC(C)NC[C@@H](O)COc1cccc2ccccc12,,26.6 µM (active),inactive,inactive,inactive,inactive,inactive,inactive,inactive,
CN1CCC(=C2c3ccccc3Sc3ccccc32)CC1,,,inactive,19.4 µM (active),inactive,inactive,,,inactive,17.4 µM (active)
CC(=O)c1ccc2c(c1)N(CCCN1CCC(CCO)CC1)c1ccccc1S2,inactive,,inactive,,inactive,inactive,,,inactive,
C[C@]12C=CC(=O)C=C1CC[C@@H]1[C@@H]2[C@@H](O)C[C@@]2(C)[C@H]1CC[C@]2(O)C(=O)CO,,inactive,inactive,inactive,inactive,inactive,inactive,inactive,inactive,
CC1(C)O[C@@H]2C[C@H]3[C@@H]4C[C@H](F)C5=CC(=O)C=C[C@]5(C)[C@H]4[C@@H](O)C[C@]3(C)[C@]2(C(=O)CO)O1,,inactive,inactive,inactive,inactive,inactive,inactive,inactive,inactive,inactive
CC(C)(C)CC(C)(C)c1ccc(O)c(Cc2ccc(Cl)cc2Cl)c1,16.8 µM (active),,inactive,,,21.1 µM (active),,,26.6 µM (active),24.6 µM (active)
C/C=C(/C(=C/C)c1ccc(O)cc1)c1ccc(O)cc1,21.1 µM (active),,inactive,,,inactive,,inactive,,21.9 µM (active)
CC(C)(C)CC(C)(C)c1ccc(OCCOCC[N+](C)(C)Cc2ccccc2)cc1,13.3 µM (active),26.6 µM (active),,,,21.1 µM (active),8.71 µM (active),10.6 µM (active),26.6 µM (active),6.17 µM (active)
C[n+]1c2cc(N)ccc2cc2ccc(N)cc21 (tested in a mixture with another compound),,15 µM (active),,3.86 µM (active),7.5 µM (active),5.96 µM (active),3.89 µM (active),8.41 µM (active),,17.4 µM (active)
Oc1ccc(Cl)cc1Sc1cc(Cl)ccc1O,15 µM (active),23.7 µM (active),inactive,,18.8 µM (active),18.8 µM (active),19.5 µM (active),,,
CCOc1ccc(NC(=O)CC(C)O)cc1 (centres undefined),,inactive,inactive,inactive,inactive,inactive,inactive,inactive,inactive,inactive
CCN(CC)CCOc1ccc(C(O)(Cc2ccc(Cl)cc2)c2ccc(C)cc2)cc1 (centres undefined),16.8 µM (active),,inactive,,,21.1 µM (active),11 µM (active),23.7 µM (active),,15.5 µM (active)
O=c1c(-c2ccccc2)c1-c1ccccc1,11.9 µM (active),18.8 µM (active),,,8.41 µM (active),18.8 µM (active),5.5 µM (active),,,13.8 µM (active)
O=C(CCN1CCC(c2ccccc2)C1)c1ccc2c(c1)OCCO2 (centres undefined),23.7 µM (active),,inactive,,,,,inactive,,
COc1cc(N)c(Cl)cc1C(=O)NC1CCN(CCCOc2ccc(F)cc2)CC1OC (centres undefined),inactive,,inactive,,inactive,inactive,,inactive,inactive,30.9 µM (active)
CC(=O)Oc1ccc2c(c1)CC[C@@H]1[C@@H]2CC[C@]2(C)[C@@H](O)CC[C@@H]12,23.7 µM (active),inactive,inactive,,inactive,,,inactive,inactive,
CC(Cc1cccc(C(F)(F)F)c1)NCCOC(=O)c1ccccc1 (centres undefined),,inactive,inactive,inactive,inactive,inactive,inactive,inactive,inactive,
O=S1(=O)c2cccc3cccc(c23)N1CCCN1CCN(c2ccc(F)cc2)CC1,inactive,inactive,inactive,,inactive,,inactive,inactive,inactive,
